Bioassay records from PubChem BioAssay.
HTT aggregate: reduces HttQ103-GFP aggregates in PC12 cells; PC12 HttQ103-GFP aggregates, Acumen cytometry, 40 h; Potency, µM (highest dose often 46.1 µM), most hits filed as inhibitors; actives 1.1% (n = 220,000); also: nearly all actives have a fitted effect of over 60% in size
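PC12 cells stably carrying ecdysone-inducible HTT exon 1 Q103–GFP were induced with tebufenozide (100 nM final) and treated with library compounds in titration. GFP aggregates in lysates were counted by laser scanning cytometry.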
Lamin A splicing: modulators of lamin A splicing. HeLa LMNA splicing GFP/RFP minigene ratio, 48 h. Potency, µM (top dose mostly 46.1 µM), actives largely listed as inhibitors. actives 0.01% (n = 200,000). AID 1487; active = well fitted inhibition curve with a large enough effect in the signal ratio, with a control signal flat, not every such curve was filed as active; inconclusive = small, poorly fitted or top-dose-only effect, or effect the other way, or a change in a side signal; the % refers to the signal ratio
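S3 HeLa stable clones carrying a lamin A-EGFP splicing minigene plus DsRed2 were seeded at 600 cells/well in Opti-MEM with 2% FBS, pin-dosed and incubated 48 h at 37°C. Acumen cytometry (488 nm) gave the GFP/RFP total-intensity ratio.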
Luc counter: blocks Kinase-Glo luciferase, a counter-screen artifact | Q27757 | actives 0.28% (n = 200,000) | Potency, µM (titrated, usually from 38.3 µM), actives largely listed as inhibitors | Kinase-Glo luciferase, ATP luminescence, 8 min; also: nearly all actives have a fitted effect of over 60% in size
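Light output from Kinase-Glo luciferase with luciferin and 10 uM ATP in 50 mM imidazole pH 7.2, KCl, MgCl2, Tween 20, BSA; compound pin-delivered, 8-min ambient incubation, then luminescence read.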
ALDH1A1 block: blocks purified human ALDH1A1 activity; P00352; Purified ALDH1A1, NADH fluorescence, propionaldehyde substrate; Potency, µM (titrated, usually from 75.3 µM), usual class: inhibitors; actives 7.3% (n = 220,000); AID 1030; active = well fitted inhibition curve with a large enough effect, not every such curve was filed as active; inconclusive = small, poorly fitted or top-dose-only effect, or another doubt; inactive = no such curve, though single readings can be large or run the other way
HTT cytoprotect: cytoprotection in Huntington HTT-Q103 PC12 cell model | actives 0.14% (n = 230,000) | PC12 HTT-Q103 induced, cytoprotection, ATP luminescence, 40 h | Potency, µM (titrated, usually from 56.4 µM), hits mostly activators; also: nearly all actives have a fitted effect of over 45% in size
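PC12 cells stably carrying ecdysone-inducible Htt exon 1 (Q103)–GFP were induced with 100 nM tebufenozide (final) alongside library compounds in a dose series. Cytoprotection was scored as retained ATP by ATPlite luminescence.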
HPGD inh: blocks human HPGD enzyme activity; P15428; purified HPGD, NADH fluorescence kinetic, PGE2 substrate; Potency, µM, hits mostly inhibitors; actives 4.3% (n = 150,000); AID 894; active = well fitted inhibition curve with a large enough effect, not every such curve was filed as active; inconclusive = small, poorly fitted or top-dose-only effect, or another doubt; inactive = no such curve, though single readings can be large or run the other way
Target sequence (P15428 whole entry, looked up): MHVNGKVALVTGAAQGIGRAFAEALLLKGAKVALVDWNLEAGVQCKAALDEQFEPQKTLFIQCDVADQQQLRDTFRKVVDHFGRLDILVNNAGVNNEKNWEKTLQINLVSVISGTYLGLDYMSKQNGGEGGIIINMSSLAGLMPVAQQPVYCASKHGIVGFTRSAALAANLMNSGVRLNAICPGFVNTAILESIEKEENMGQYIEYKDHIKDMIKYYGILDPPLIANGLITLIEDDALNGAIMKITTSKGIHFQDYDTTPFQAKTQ
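NADH formation kinetics: reaction with 30 uM PGE2 and 1 mM NAD+ (final), 20 nM enzyme, Tris-HCl pH 8 with Tween 20, after 15 min compound preincubation at room temperature. Fluorescence change, last versus first of five reads.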
Numbers stand for hits; – = inactive; ? = inconclusive; · = no result shown; [ ] = remark or other dose. Most compounds without a hit are left out; they make up all but 9% or so of the library. Unless noted, calls follow the shape of the dose curve; as a rule, active = well fitted curve in the direction sought with a large enough effect; inconclusive = small, poorly fitted or top-dose-only effect, or another doubt; inactive = no such curve, though single readings can be large; an effect the other way counts as inactive or inconclusive.

SMILES | HTT aggregate | Lamin A splicing | Luc counter | ALDH1A1 block | HTT cytoprotect | HPGD inh
O=C(CNCC1CCCCC1)Nc1cccc(S(=O)(=O)N2CCOCC2)c1 | – | – | – | – | – | ·
CCN(CC(=O)Nc1ccc2c(c1)OCCO2)C(=O)CC1CCCC1 | – | – | – | – | – | –
CC(=O)[C@@]1(O)Cc2c(O)c3c(c(O)c2[C@H](O[C@H]2C[C@H](N)[C@H](O)[C@H](C)O2)C1)C(=O)c1ccccc1C3=O | · | · | · | · | –[1.9 µM] | ·
Cc1ccc(N2C(=O)[C@@H]3[C@H](C2=O)[C@H]2C=CC=NN2[C@@H]3C(=O)Nc2ccc(Cl)cc2)cc1 | – | – | – | 7.94µM | – | 35.5µM
NC(=NCCc1c[nH]c2ccccc12)NC(=O)c1ccc(Cl)cc1 | –[9.22 µM] | · | – | – | –[10 µM] | ·
CS(=O)(=O)NNC(=O)c1cc2cc3ccccc3nc2s1 | – | · | – | ? | · | ·
Cc1ccccc1NC(=S)NC(NC(=O)c1ccco1)C(Cl)(Cl)Cl (configuration not stated) | – | ? | – | 9.46µM | –[10 µM] | –
COc1ccc(NC(=O)CCS(=O)(=O)c2cccc3nonc23)cc1 | – | · | – | ? | – | ·
O=C(NC(=S)Nc1cccc2cnccc12)c1ccccc1 | ? | · | – | – | – | ·
CCN(CC)C(=O)c1ccc2c(c1)nnn2C | – | – | – | – | · | 16µM
NNC(=O)CN1CCCc2ccccc21 | – | – | – | 6.3µM | –[10 µM] | ·
CCOC(=O)c1c(C)[nH]c(C(=O)OC/C(O)=C(\C#N)c2nc3ccccc3[nH]2)c1C | – | ? | – | – | – | –
COc1ccc(NCC(=O)N/N=C(\C)c2cc3ccccc3o2)cc1 | – | · | – | 25µM | – | ·
Cc1cc2nc(SCCOC(=O)Nc3ccc(Cl)cc3)nc(C)c2cc1C | – | – | – | – | – | 14µM
CCOC(=O)CSc1nc2c(sc(=S)n2-c2ccccc2)c(=O)[nH]1 | – | – | – | – | · | 20µM
CC1CCCCN1c1ncnc2ccccc12 (configuration not stated) | 10µM | ? | – | – | – | –
COc1cc(/C=N/O)cc(Br)c1OCC(=O)NCc1ccccc1 | – | – | – | ? | · | 14µM
CC1(C)Cc2ccccc2C(NNC(=O)c2ccccc2)=N1 | – | · | · | – | – | ·
Cc1nccnc1Sc1ccccc1 | –[9.22 µM] | · | · | · | –[10 µM] | ·
O=C(N/N=C/c1cn(-c2ccccc2)nc1-c1cc2ccccc2o1)c1ccncc1 | 10µM | ? | – | – | –[10 µM] | –
COc1ccc2c(c1)C(=O)[C@@H](OC(=O)N[C@H](C)C1CCCCC1)[C@H](c1ccc(OC)c(Br)c1)O2 | · | · | – | – | · | –
COc1cccc(C(=O)NC(=S)N2CCN(c3ccc(C(F)(F)F)cc3[N+](=O)[O-])CC2)c1 | – | – | – | – | ? | –
Cc1cc(Cl)ccc1OCC(=O)NC1CCCC1 | – | ? | – | – | –[10 µM] | 14.1µM
Cc1ccc2c(c1)CCCN2C(=O)c1ccco1 | 2.5µM | – | – | – | – | –
C/C(CC(=O)Nc1ccc(OCc2ccccc2)cc1)=N\NC(=O)C(=O)Nc1ccc(C)c(Cl)c1 | – | – | – | 14µM | – | –
SMILES | HTT aggregate | Lamin A splicing | Luc counter | ALDH1A1 block | HTT cytoprotect | HPGD inh
O=C(O)CCCN1C(=O)/C(=C\c2ccco2)SC1=S | –[9.22 µM] | – | – | ? | –[10 µM] | ·
O=C(CCl)Nc1ccccc1C(=O)c1ccccc1 | – | – | – | 25µM | –[10 µM] | ·
CCOC(=O)N1CCC(NC(=O)C2CCCN(C(=O)c3cc4sccc4n3C)C2)CC1 (configuration not stated) | – | ? | – | ? | – | –
CC1=C2[C@H](/C=C(\C)C(=O)O)CC[C@@H](C)[C@H]2CC1 | · | · | · | 17.8µM | – | –
O=c1cc(CO)oc(C(Nc2ccccn2)c2ccc(F)cc2)c1O (configuration not stated) | – | – | – | 8.9µM | –[10 µM] | –
CC(=O)Nc1ccc(OCC(O)Cn2c3ccccc3c3ccccc32)c(C)c1 (configuration not stated) | – | ? | – | – | – | 25.1µM
COc1ccc(CCNC(=O)C23CCC(C)(C(=O)C2=O)C3(C)C)cc1OC (configuration not stated) | – | – | – | ? | –[10 µM] | ·
N#Cc1c(Nc2cccc(F)c2)sc2c(O)cc(=O)[nH]c12 | – | ? | – | – | – | ·
CCSc1nc2c(c(=O)[nH]c(=O)n2C)n1CC(O)COc1ccccc1 (configuration not stated) | – | – | – | – | – | ·
CCN(CC)S(=O)(=O)c1ccc(Cl)c(NC(=O)COc2ccc(OC)cc2[N+](=O)[O-])c1 | – | – | – | – | –[10 µM] | –
Cc1ccc(S(=O)(=O)NCC(=O)OCC(=O)Nc2cccc(S(=O)(=O)NC3=NCCCCC3)c2)cc1C | –[9.22 µM] | · | · | · | –[10 µM] | ·
COc1ccc(NS(=O)(=O)c2ccc3c(c2)Cc2ccccc2-3)cn1 | 11µM | ? | – | – | – | –
CCCCNC(=O)Cn1cnc2c(cnn2-c2ccc(C)c(C)c2)c1=O | – | ? | – | – | –[10 µM] | –
O=C(COC(=O)c1cnccn1)c1ccc(Br)cc1 | – | – | – | – | – | –
O=C1/C(=C\c2ccco2)CCC/C1=C\c1ccco1 | – | – | – | 5.62µM | –[10 µM] | –
Cc1cccc2cc(C(c3nnnn3CC3CCCO3)N3CCCC4(CCCCC4)C3)c(=O)[nH]c12 (configuration not stated) | – | – | – | ? | – | –
Cc1ccc(NC(=O)c2cc(NC(=O)c3ccccc3C(=O)O)ccc2N2CCCCC2)cc1 | –[9.22 µM] | · | – | – | – | ·
CN=C1S/C(=C\c2ccc(N3CCOCC3)cc2C)C(=O)N1C | – | – | – | – | –[10 µM] | –
O=C(CSC1=Nc2ccccc2N=C(c2ccc(F)cc2)C1)NCc1ccc(F)cc1 | · | – | · | · | · | ·
c1ccc(SCc2nc3ccccc3[nH]2)cc1 | – | – | – | – | – | –
O=C(c1ccc(Cl)c([N+](=O)[O-])c1)N(Cc1cccc(Cl)c1)C1CCS(=O)(=O)C1 (configuration not stated) | – | – | – | ? | –[1.9 µM] | –
Cc1ccc(S(=O)(=O)Oc2ccc(/C=C(/NC(=O)c3ccccc3)C(=O)NCCCC(=O)O)cc2)cc1 | –[9.22 µM] | · | – | 2.8µM | –[10 µM] | ·
O=C(CCl)Nc1cccn2ncnc12 | 20µM | – | – | 3.2µM | – | –
O=C(O)CS(=O)CC(=O)NCc1cccc(C(F)(F)F)c1 (configuration not stated) | – | · | – | – | – | ·
COc1cc(C(=O)Oc2ccccc2/C=N/NC(=O)c2ccc(C)c(Cl)c2)cc(OC)c1OC | 2.8µM | – | – | – | –[10 µM] | –
COCC(=O)N1CCC(n2nnc3cc(F)ccc32)CC1 | – | – | – | – | – | –
COc1cccc(-c2noc(C3CCCN(C(=O)Cc4ccccc4)C3)n2)c1 (configuration not stated) | – | – | – | 13µM | – | –
